According to the antibiotic and cytotoxicity screens of Wong et al. (2023):
In all, about 39,000 compounds went through this assay and about 3,300 (8.5%) were called active. The sample as a whole holds a higher share of actives than the screen did.

test system: HepG2; experiment: cytotoxicity call (relative viability < 0.9); settings: 10 µM

| Compound | cytotoxicity call |
| --- | --- |
| COc1nc(N)nc2c1ncn2[C@@H]1O[C@H](CO)[C@@H](O)[C@@H]1O | inactive |
| C[C@@H]1CCCCO[C@H](CN(C)S(=O)(=O)c2cccs2)[C@H](C)CN([C@H](C)CO)C(=O)c2cc(NS(=O)(=O)c3ccc(Cl)cc3)ccc2O1 | inactive |
| Cc1ccc(S(=O)(=O)N(C)C[C@@H]2Oc3ccc(NS(=O)(=O)c4c(C)noc4C)cc3C(=O)N([C@@H](C)CO)C[C@H]2C)cc1 | inactive |
| C[C@H](CO)N1C[C@H](C)[C@@H](CN(C)Cc2ccc(C(F)(F)F)cc2)Oc2c(NC(=O)Nc3ccccc3)cccc2C1=O | inactive |
| Cc1ccc(S(=O)(=O)NC2=NCN(CCN3CCOCC3)CN2)cc1 | inactive |
| Cc1nc(-c2ccc(OCC(C)C)c(C#N)c2)sc1C(=O)O | active |
| C[C@@H]1CN([C@@H](C)CO)C(=O)c2cccc(NC(=O)Nc3ccccc3)c2O[C@@H]1CN(C)Cc1ccc(Oc2ccccc2)cc1 | active |
| C[C@@H]1CN([C@H](C)CO)S(=O)(=O)c2ccc(C#Cc3ccccc3F)cc2O[C@@H]1CN(C)CC1CC1 | inactive |
| C[C@@H]1CCCCO[C@@H](CN(C)Cc2ccc(C(F)(F)F)cc2)[C@H](C)CN([C@H](C)CO)C(=O)c2cc(N(C)C)ccc2O1 | inactive |
| C[C@@H]1CN([C@H](C)CO)C(=O)c2cc(NS(=O)(=O)c3cn(C)cn3)ccc2O[C@@H](C)CCCCO[C@H]1CN(C)S(=O)(=O)c1cn(C)cn1 | inactive |
| C[C@@H]1CN([C@H](C)CO)C(=O)c2cc(NS(=O)(=O)c3ccc(Cl)cc3)ccc2O[C@@H](C)CCCCO[C@@H]1CN(C)S(=O)(=O)c1ccccc1 | inactive |
| C[C@H](CO)N1C[C@H](C)[C@H](CN(C)C(=O)CN(C)C)Oc2cc(C#Cc3ccccc3)ccc2S1(=O)=O | inactive |
| O=C(C[C@@H]1C[C@H]2c3cc(NC(=O)C4CCOCC4)ccc3O[C@H]2[C@@H](CO)O1)NCCN1CCCCC1 | inactive |
| C[C@@H]1CN([C@@H](C)CO)C(=O)Cc2cc(NC(=O)Nc3cccc4ccccc34)ccc2O[C@@H]1CN(C)Cc1ccc2c(c1)OCO2 | active |
| CCS(=O)(=O)N1C[C@]2(CN(C2)S(=O)(=O)c2cn(cn2)C)c2c(n(c3cc(ccc23)OC)C)[C@@H]1CO | inactive |
| COc1ccc(CN(C)C[C@H]2Oc3ccc(NC(=O)CCCCCC(=O)Nc4ccccc4N)cc3CC(=O)N([C@H](C)CO)C[C@H]2C)cc1 | inactive |
| Cc1noc(C)c1NC(=O)N(C)C[C@@H]1Oc2ccc(NC(=O)c3ccncc3)cc2C(=O)N([C@H](C)CO)C[C@H]1C | inactive |
| C[C@@H]1CN([C@H](C)CO)C(=O)c2cc(NS(=O)(=O)c3ccccc3)ccc2O[C@H]1CN(C)C(=O)Nc1cccc2ccccc12 | inactive |
| COc1ccc([Si](C)(C)[C@H]2[C@H](CC(=O)N(CCO)Cc3ccccc3)O[C@@]3(C(=O)N(Cc4cccc(N5CCC5=O)c4)c4ccccc43)[C@@H]2C)cc1 | inactive |
